For twelve compounds, SARS-CoV-2 infection rate results are on record in the supplement of paper PMC13380429.

Each structure is given as a SMILES string. Unmarked numbers belong to inactive results.

This test deals with Vero E6 infected with SARS-CoV-2. The test is described as follows: SARS-CoV-2 infection rate relative to infected DMSO; higher = more infection, active = 60 or less. The note with it: 24 h.
As for `COc1nccc(-c2c(-c3ccc(F)cc3)ncn2C2CCNCC2)n1` (10 µM), the SARS-CoV-2 infection rate is 98.5%.
Then `COc1ccc(-c2ccc3c(N4CCOC[C@@H]4C)nc(N4CCOC[C@@H]4C)nc3n2)cc1CO` (0.833333 µM), with 105%; and `COC(=O)c1ccc(O)cc1` [methylparaben] (10 µM), with 114%.
Under `Cc1ccc([N+](=O)[O-])cc1O` [2-methyl-5-nitrophenol] (10 µM) stands 98.5%; under `O=C(N[C@H](CO)[C@H](O)c1ccc([N+](=O)[O-])cc1)C(Cl)Cl` [chloramphenicol] (10 µM), 117%.
With `CC(C)C[C@H](NC(=O)[C@@H](O)[C@H](N)Cc1ccccc1)C(=O)O` [ubenimex] (10 µM), the SARS-CoV-2 infection rate is 96%.
Under `C=CC(=O)Nc1cccc(Nc2nc(Nc3ccc(OCCOC)cc3)ncc2F)c1` (0.833333 µM) stands 116%.
Then `O=C(Nc1ccccc1)N1CCC(Cc2cnc3ccccc3c2)CC1` (10 µM), with 104%; and `NS(=O)(=O)c1cc(C2(O)NC(=O)c3ccccc32)ccc1Cl` (configuration not stated) [chlorthalidone] (10 µM), with 78.5%; and `CCCCCCCC/C=C/C(=O)O` [trans-2-undecenoic-acid] (10 µM), with 112%.
In the case of `C[C@@H](O)[C@H]1C(=O)N2C(C(=O)O)=C(S[C@@H]3CN[C@H](C(=O)Nc4cccc(C(=O)O)c4)C3)[C@H](C)[C@H]12` [ertapenem] (10 µM), the SARS-CoV-2 infection rate was 106%.
Then `COc1cc(C[C@H]2C(=O)OC[C@@H]2Cc2ccc(OC)c(OC)c2)ccc1O` [arctigenin] (10 µM), with 108%.
